Compounds with a hit are over-represented: about 7.1% of the library has one in this group of screens.
ATXN2 expr inh = ATXN2 expression inhibition; HEK-293 ATXN2-luciferase reporter, luminescence, 24 h; Potency, µM (titrated, usually from 57 µM), actives largely listed as inhibitors; 360,000 tested, 0.72% active; also: nearly all actives have a fitted effect of over 55% in size
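ATXN2-luciferase reporter cells (luciferase flanked by upstream and downstream ATXN2 gene portions) were treated 24 h at 37 °C with compounds at up to 57 uM. SteadyGlo luminescence gave expression; GF-AFC fluorescence gave viability.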
IL-1B inflam inh = blocks inflammasome-driven IL-1 beta release. THP-1 LPS/ATP IL-1B secretion, AlphaLISA, 16 h; hits give low values. 360,000 tested, 4.7% active. AID 743279. activity change, % at 57.5 µM; in the data active = activity change below about -50%; inconclusive = mostly about -30% to -49%
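THP-1 cells pretreated 1 hr with compounds (up to 57.5 uM final), then stimulated with LPS (250 ng/mL final) plus ATP (1.25 mM final); secreted IL-1B measured by AlphaLISA after 16 hr, decreased signal indicating inhibition.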
S2 tox = cell viability loss in ATXN counter-screen; S2 cells (HEK-293 line with an ATXN2-luciferase reporter) viability, CellTiter-Fluor protease fluorescence, 24 h; Potency, µM (top dose mostly 56.7 µM), hits mostly cytotoxic; 400,000 tested, 0.49% active; AID 651635; also: nearly all actives have a fitted effect of over 40% in size
PINK1 expr mod = PINK1 expression modulation. PINK1 immunofluorescence, high-content cytometry, 24 h. Potency, µM (series often up to 76.6 µM), hits mostly activators. 410,000 tested, 0.2% active. AID 624263; active = well fitted activation curve with a large enough effect; inconclusive = small, poorly fitted or top-dose-only effect; cell line not stated here; also: nearly all actives have a fitted effect of over 65% in size
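PINK1 protein, normally rapidly degraded, was detected by immunofluorescence after 24 hour compound treatment of a stable cell line. Titration data (5 concentrations) came from laser-scanning cytometry, with CCCP-treated wells as controls.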
SW480 rereplic = induces DNA re-replication in SW480 colon adenocarcinoma cells. SW480 DNA re-replication, Hoechst DNA content imaging, 48 h. Potency, µM (doses to about 46.1 µM), hits mostly activators. 340,000 tested, 1.8% active; also: nearly all actives have a fitted effect of over 55% in size
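Per well, 250 cells were exposed to pinned compound for 48 hr. Nuclear DNA was visualised with Hoechst (40 min, 37 C) and total object intensity recorded by fluorescence scanning.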
MCF10A rereplic = induces DNA re-replication in MCF 10a normal breast cells; MCF 10A DNA re-replication, Hoechst nuclear intensity, 48 h; Potency, µM (top dose mostly 46.1 µM), most hits filed as activators; 350,000 tested, 2.9% active; also: nearly all actives have a fitted effect of over 50% in size
Of the large screens only hits and unclear results are named; the others gave an inactive call. Unless noted, calls follow the shape of the dose curve; as a rule, active = well fitted curve in the direction sought with a large enough effect; inconclusive = small, poorly fitted or top-dose-only effect, or another doubt; inactive = no such curve, though single readings can be large; an effect the other way counts as inactive or inconclusive.

Cc1c2oc3c(C)ccc(C(=O)NC4C(=O)NC(C(C)C)C(=O)N5CCCC5C(=O)N(C)CC(=O)N(C)C(C(C)C)C(=O)OC4C)c3nc-2c(C(=O)NC2C(=O)NC(C(C)C)C(=O)N3CCCC3C(=O)N(C)CC(=O)N(C)C(C(C)C)C(=O)OC2C)c(N)c1=O (stereo unspecified)	ATXN2 expr inh 0.0004µM (no result: IL-1B inflam inh, S2 tox, PINK1 expr mod, SW480 rereplic, MCF10A rereplic)
Cc1ccc(S(=O)(=O)N2CCN(S(=O)(=O)N3CCCCC3)CC2)cc1C	none
O=C(CCCn1c(=O)[nH]c2ccsc2c1=O)N1CCN(c2cccc(C(F)(F)F)c2)CC1	none (no result: IL-1B inflam inh, SW480 rereplic, MCF10A rereplic)
CCN(CC)S(=O)(=O)c1cc([N+](=O)[O-])ccc1NNC(=O)Nc1ccc(F)cc1	MCF10A rereplic 23.1µM (no result: ATXN2 expr inh, S2 tox, PINK1 expr mod)
COc1cc(C(CCN2CCCC(C)C2)c2c(OC)cc(OC)c3c2OC(=O)CC3c2ccc(N(C)C)cc2)cc(OC)c1OC (stereo unspecified)	IL-1B inflam inh -111, S2 tox inconclusive
O=C(NC1CCN(Cc2ccccc2)CC1)c1ccc2c(c1)[nH]c(=O)n2Cc1ccc(F)cc1	IL-1B inflam inh -77, SW480 rereplic inconclusive
CCOc1ccc(/C=C/c2nc(C#N)c(N3CCN(CC)CC3)o2)cc1	none (no result: ATXN2 expr inh, IL-1B inflam inh, S2 tox, SW480 rereplic, MCF10A rereplic)
CCCCCC(=O)Nc1ccc(-c2csc(C)n2)cc1	none
Fc1ccc(-c2nn(-c3ccccc3)cc2CNCc2ccccc2)cc1	IL-1B inflam inh -90.1, MCF10A rereplic inconclusive
COc1ccc(C(CCNC(C)c2ccccc2)C(C)C)cc1 (stereo unspecified)	PINK1 expr mod inconclusive (no result: IL-1B inflam inh)
O=C(O)CN1C(=O)/C(=C\c2cc([N+](=O)[O-])ccc2OCc2ccccc2Cl)SC1=S	none
COc1ccc(NC(=S)NCCCn2ccnc2)cc1	none
N=c1oc2cc(O)ccc2cc1C(=O)Nc1nc2ccccc2s1	SW480 rereplic 2.91µM, MCF10A rereplic 8.2µM (no result: S2 tox)
CCN1CCc2c(sc(NC(=S)NC(=O)c3cccc(F)c3)c2C(N)=O)C1	none (no result: ATXN2 expr inh, IL-1B inflam inh, S2 tox, SW480 rereplic, MCF10A rereplic)
Cn1nc(C(F)(F)F)c2cc(NC(=O)OCc3ccc(F)cc3)sc21	IL-1B inflam inh -87, MCF10A rereplic inconclusive
Cc1cc(NC(=O)CN2CCOCC2)n(-c2nc3ccccc3s2)n1	S2 tox inconclusive, MCF10A rereplic 15µM
O=C(Oc1ccc2ccccc2c1)c1ccco1	none
Cc1cc(N2CCCCC2)nc2ccc(NC(=O)/C=C/c3ccccc3OC(C)C)cc12	none (no result: ATXN2 expr inh, IL-1B inflam inh, S2 tox, SW480 rereplic, MCF10A rereplic)
O=C(Nc1ccccc1)C1=C[C@@H](C2CCCCC2)C[C@@H](OCCCCO)O1	IL-1B inflam inh inconclusive, MCF10A rereplic inconclusive
CCOc1cc(CNc2ccc3c(c2)OCCO3)cc(Br)c1OC	S2 tox inconclusive, SW480 rereplic 7.31µM, MCF10A rereplic 1.64µM
CCCCNC(=O)C1(C)CCCCN1C(=O)c1cc(OC)ccc1Br (stereo unspecified)	IL-1B inflam inh -96 (no result: SW480 rereplic, MCF10A rereplic)
COc1ccc(CCNC(=O)CCSCc2ccccc2Cl)cc1OC	none (no result: IL-1B inflam inh, SW480 rereplic, MCF10A rereplic)
CCN(CC)S(=O)(=O)c1c(Br)cc(C)cc1Br	PINK1 expr mod inconclusive
COc1cccc(CNCCc2c[nH]c3ccccc23)c1OCc1ccc(F)cc1	ATXN2 expr inh 20µM, IL-1B inflam inh -62, S2 tox inconclusive, PINK1 expr mod inconclusive, SW480 rereplic inconclusive, MCF10A rereplic inconclusive
O=C(/C=C/c1cccs1)N1CCCCC1	none
O=C(CSc1nncs1)N1c2ccccc2Sc2ccccc21	SW480 rereplic 20.6µM, MCF10A rereplic 8.2µM
